# Some structures have more than one record in an assay (separate samples or runs), and their calls can disagree. The source made the active and inactive calls. The calls were made as follows: active = hit-call score of the fitted dose curve at least 0.9, where 1 is the maximum; inactive = score below 0.9.
# Experiment: ATG_NF_kB_CIS: Attagene CIS-FACTORIAL HepG2 Assay for human Nuclear Factor Kappa B (NF-kB) (AID 2282991)
# Conditions: HepG2 Attagene cis-factorial NF-kB reporter mRNA; actives raise or lower the signal
# Procedure, shortened: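 Fluorescence of labelled RT-PCR products separated by capillary electrophoresis gives reporter mRNA levels from transfected HepG2 cells exposed 24 h; values are fitted in both directions relative to DMSO.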
row,SMILES,outcome
1,CC(O)C#N (stereo unspecified),inactive
2,CCCCc1ccc(O)cc1,inactive
3,CC(Cl)CN(C)C (stereo unspecified),inactive
4,Cc1cccc(N)c1,inactive
5,Cc1cc(C)c(C(=O)P(=O)(c2ccccc2)c2ccccc2)c(C)c1,inactive
6,FC(F)(F)C(F)(C(F)(F)F)C(F)(F)C(F)(F)CC1CO1 (stereo unspecified),inactive
7,COP(=O)(O)OC,inactive
8,CO/N=C(/C(=O)OC)c1ccccc1COc1ccccc1C,inactive
9,CC(O)C(F)(F)C(F)(F)F (stereo unspecified),inactive
10,CCCCN(CC)C(=O)SCCC,inactive
11,N#Cc1ccc(O)cc1,inactive
12,OCC(F)(F)OC(F)(F)C(F)(F)OC(F)(F)C(F)(F)OC(F)(F)F,inactive
13,Clc1ccc(Oc2ccccc2)cc1,inactive

# Experiment: ATG_NRF2_ARE_CIS: Attagene CIS-FACTORIAL HepG2 Assay for human Nuclear Factor Erythroid 2 Related Factor 2 (NFR2) response to Antioxidant Response Elements (ARE) (AID 2282992)
# Conditions: HepG2 Attagene ARE/NRF2 reporter, transcription factor activity; actives raise or lower the signal
# Procedure, shortened: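 Fluorescence intensity of reporter-specific cDNA fragments, separated by capillary electrophoresis, reflects mRNA induction in transfected HepG2 cells at 24 h. Activity is fitted bidirectionally, DMSO serving as baseline.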
SMILES,AC50,outcome
OCC(F)(F)OC(F)(F)C(F)(F)OC(F)(F)C(F)(F)OC(F)(F)CO,33.2 µM (active),–
O=c1[nH]c2ccccc2c(=O)o1,–,inactive
CC(=O)c1ccc(-c2ccccc2)cc1,–,inactive
CCCCOCCOP(=O)(OCCOCCCC)OCCOCCCC,–,inactive
c1cc2c3c(cccc3c1)CC2,–,inactive
O=S(=O)(c1ccc(O)cc1)c1ccc(O)cc1,–,inactive
O=S(=O)(F)C(F)(F)C(F)(F)C(F)(F)C(F)(F)C(F)(F)C(F)(F)C(F)(F)C(F)(F)F,63.6 µM (active),inactive
N#Cc1c(-c2ccc(Cl)cc2)[nH]c(C(F)(F)F)c1Br,0.0823 µM (active),–
ClC(Cl)=C(c1ccc(Cl)cc1)c1ccccc1Cl,35.3 µM (active),–
O=[N+]([O-])c1cc(Cl)ccc1Cl,–,inactive
Cn1[nH]nnc1=S,–,inactive
CC(=O)CCc1ccc2c(c1)OCO2,–,inactive
